Results: the supplement of paper PMC10646978
± gives the standard deviation.

What was measured:
Conditions in all cases: modulator concentration 10 µM
[1] = tested on: RAW-Dual (murine macrophage reporter line); assay: NF-kB reporter (SEAP) activity fold change vs agonist alone; higher = enhanced NF-kB activity
Outline: (§1)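 In 384-well plates holding 50 000 RAW-Dual murine macrophage reporter cells per well, compound at 10 μM final was pre-incubated for 1 hour at 37 °C, after which a PRR agonist was added overnight. Supernatant SEAP read with QUANTI-Blue at 620 nm absorbance reported NF-κB, and Lucia luciferase read with QUANTI-Luc luminescence reported IRF. Fold change values come from dividing each reporter signal by the mean of agonist-only control wells on the same plate, averaged over replicate plates with propagated errors.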

[2] = tested on: RAW-Dual (murine macrophage reporter line); assay: IRF reporter (Lucia luciferase) activity fold change vs agonist alone; higher = enhanced IRF activity
Outline: as §1

[3] = tested on: RAW-Dual (murine macrophage reporter line); assay: viability score (confluency relative to resting cells, overnight) (fraction); higher = more viable, active = viable (0.7 or more)
Outline: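 Confluency was the readout: RAW-Dual macrophages were imaged with IncuCyte after an overnight exposure to compound at 10 μM final. IncuCyte software produced two masks over all imaged wells. The viability score expresses confluency against resting cells, and both masks had to exceed 70% of resting cells for a compound to meet the cutoff.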

[4] = agonist: CpG ODN 1826 0.5 ug/mL

| Structure (SMILES) | NF-kB reporter [1, 4] | NF-kB reporter ([1]; agonist: LPS 0.1 ug/mL) | NF-kB reporter ([1]; agonist: MPLA […]) | IRF reporter ([2]; agonist: 3'3'-cGAMP 10 ug/mL) | IRF reporter ([2]; agonist: LPS 0.1 ug/mL) | IRF reporter ([2]; agonist: MPLA […]) | viability score [3] |
| --- | --- | --- | --- | --- | --- | --- | --- |
| Cc1cccc(Cn2cc(C=C3SC(=S)NC3=O)c3ccccc32)c1 | 0.681 ± 0.067 | 0.893 ± 0.043 | 1 ± 0.088 | 0.844 ± 0.045 | 0.955 ± 0.1 | 1.09 ± 0.17 | 1.02 (active) |
| O=C(CCCn1nc(-c2ccc(F)cc2)ccc1=O)Nc1cc(Cl)ccc1Cl | 1.01 ± 0.16 | 1.06 ± 0.091 | 0.989 ± 0.11 | 1.06 ± 0.066 | 1.03 ± 0.076 | 1.11 ± 0.18 | 1.02 (active) |
| Oc1cccc(C=Nc2ccc(N=Cc3cccc(O)c3O)cc2)c1O | 0.606 ± 0.053 | 0.727 ± 0.069 | 0.783 ± 0.079 | 0.712 ± 0.052 | 0.93 ± 0.2 | 0.922 ± 0.2 | 0.984 (active) |
| CCCOCCOC(=O)C1=C(C)NC2=C(C(=O)CCC2)C1c1ccc(F)c(F)c1 (centres undefined) | 0.971 ± 0.081 | 1.07 ± 0.1 | 0.851 ± 0.07 | 1.09 ± 0.042 | 1.41 ± 0.1 | 1.2 ± 0.12 | 1.01 (active) |
| COC(=O)N[C@H](C(=O)N[C@@H](Cc1ccccc1)[C@@H](O)CN(Cc1ccc(-c2ccccn2)cc1)NC(=O)[C@@H](NC(=O)OC)C(C)(C)C)C(C)(C)C.O=S(=O)(O)O | 1.78 ± 0.14 | 1.27 ± 0.1 | 1.46 ± 0.15 | 0.886 ± 0.064 | 1.02 ± 0.061 | 1.14 ± 0.1 | 1.01 (active) |
| CCC(C)(C)C(=O)OC1CC(C)C=C2C=CC(C)C(CCC3CC(O)CC(=O)O3)C21 (centres undefined) | 1.65 ± 0.13 | 1.56 ± 0.11 | 1.91 ± 0.18 | 0.43 ± 0.014 | 0.918 ± 0.087 | 0.524 ± 0.11 | 0.912 (active) |
| N=C(N)c1ccc(OCCCCCOc2ccc(C(=N)N)cc2)cc1.O=S(=O)(O)CCO.O=S(=O)(O)CCO | 0.243 ± 0.017 | 0.46 ± 0.037 | 0.492 ± 0.027 | 0.715 ± 0.079 | 1.18 ± 0.2 | 0.788 ± 0.16 | 0.305 (inactive) |
| Brc1ccc2ncnc(NCc3cccnc3)c2c1 | 1.22 ± 0.069 | 1.31 ± 0.11 | 1.02 ± 0.04 | 0.329 ± 0.014 | 0.498 ± 0.047 | 0.641 ± 0.11 | 1 (active) |
| CC1(C)OC(=O)NC1=O [Prestw-829] | 1 ± 0.076 | 1.07 ± 0.065 | 0.958 ± 0.024 | 0.93 ± 0.051 | 0.958 ± 0.13 | 1.01 ± 0.12 | 0.998 (active) |
| COC(=O)N[C@H](C(=O)N1CCC[C@H]1c1ncc(-c2ccc(-c3ccc(-c4cnc([C@@H]5CCCN5C(=O)[C@@H](NC(=O)OC)C(C)C)[nH]4)cc3)cc2)[nH]1)C(C)C.Cl.Cl | 0.437 ± 0.029 | 0.513 ± 0.032 | 0.759 ± 0.045 | 1.27 ± 0.042 | 1.85 ± 0.48 | 1.99 ± 0.46 | 0.204 (inactive) |
| CNC(=O)C(=O)Nc1cc(Cl)ccc1C | 1.07 ± 0.18 | 1 ± 0.078 | 0.912 ± 0.08 | 1.01 ± 0.042 | 1.25 ± 0.15 | 1.3 ± 0.19 | 1 (active) |
| Cc1nc2n(c(=O)c1CCN1CCC(c3noc4cc(F)ccc34)CC1)CCCC2O (centres undefined) | 1.11 ± 0.27 | 1.14 ± 0.071 | 0.997 ± 0.11 | 0.902 ± 0.038 | 1.26 ± 0.14 | 1.14 ± 0.11 | 1 (active) |
| CS(=O)(=O)N(CC(=O)NCCSCc1cccc(Cl)c1)c1ccc(F)cc1 | 0.742 ± 0.059 | 1.06 ± 0.059 | 0.857 ± 0.07 | 1.2 ± 0.03 | 1.13 ± 0.1 | 0.867 ± 0.26 | 1.01 (active) |
| COC(C)(CNC(=O)CSc1ccc(F)cc1)c1cccc(Cl)c1 (centres undefined) | 1.11 ± 0.4 | 1.07 ± 0.11 | 1.01 ± 0.074 | 0.973 ± 0.082 | 0.992 ± 0.13 | 1.12 ± 0.32 | 0.987 (active) |
| Nc1ccc(OCc2ccccc2)cc1 | 0.977 ± 0.16 | 1.01 ± 0.1 | 0.995 ± 0.12 | 0.635 ± 0.024 | 1.03 ± 0.1 | 1.16 ± 0.17 | 1.01 (active) |
| Nc1nc(Cl)nc2c1ncn2[C@@H]1O[C@H](CO)[C@@H](O)[C@@H]1F | 2.13 ± 0.16 | 1.41 ± 0.13 | 1.4 ± 0.087 | 1.08 ± 0.26 | 1.01 ± 0.045 | 0.918 ± 0.15 | 0.482 (inactive) |
| CCN(CC)S(=O)(=O)c1ccc(C(=O)Nc2cc(C)nn2-c2nc(C)c(C)c(=O)[nH]2)cc1 | 0.153 ± 0.012 | 0.267 ± 0.065 | 0.434 ± 0.015 | 0.883 ± 0.05 | 0.957 ± 0.099 | 0.994 ± 0.086 | 0.99 (active) |
| C1=CC2CC1CC2CN1CCC(N2CCCCC2)CC1 (centres undefined) | 0.089 ± 0.0093 | 0.949 ± 0.072 | 1.26 ± 0.13 | 0.578 ± 0.038 | 1.69 ± 0.099 | 1.79 ± 0.17 | 0.989 (active) |
| CC(C)CNC(=O)C(=O)Nc1ccc(C(C)C)cc1 | 1.03 ± 0.12 | 0.931 ± 0.11 | 1.01 ± 0.038 | 0.989 ± 0.15 | 0.959 ± 0.052 | 0.958 ± 0.093 | 1 (active) |
| CC(NCCC(c1ccccc1)c1ccccc1)c1ccccc1.Cl (centres undefined) | 0.274 ± 0.11 | 0.64 ± 0.047 | 0.67 ± 0.075 | 0.735 ± 0.058 | 0.929 ± 0.13 | 1 ± 0.13 | 0.204 (inactive) |
| Cc1ccc(S(=O)(=O)CCSc2cccc(C(=O)Nc3ccccc3)c2)cc1 | 0.992 ± 0.068 | 1.03 ± 0.087 | 0.909 ± 0.1 | 0.808 ± 0.03 | 1.26 ± 0.13 | 1.08 ± 0.098 | 1 (active) |
| O=S(=O)(Cc1cccc(F)c1)N1C2CCC1CC(Oc1cccnc1)C2 (centres undefined) | 1.18 ± 0.07 | 1.1 ± 0.099 | 1.04 ± 0.054 | 0.986 ± 0.04 | 1.06 ± 0.052 | 1.04 ± 0.1 | 1 (active) |
| COc1cc(CNC2CCCc3ccccc32)cc(OC)c1OC (centres undefined) | 0.878 ± 0.074 | 1.02 ± 0.095 | 0.982 ± 0.04 | 0.865 ± 0.056 | 1.05 ± 0.087 | 0.972 ± 0.15 | 0.992 (active) |
| Clc1ccccc1C1Nc2cccc3cccc(c23)N1 | 1.04 ± 0.092 | 0.898 ± 0.091 | 0.867 ± 0.084 | 0.684 ± 0.06 | 0.967 ± 0.14 | 0.792 ± 0.14 | 0.97 (active) |
| Cc1cc(OCC(=O)NNC(=O)COc2ccc(Br)cc2Br)cc(C)c1Cl | 0.961 ± 0.098 | 0.857 ± 0.13 | 0.985 ± 0.036 | 0.895 ± 0.15 | 0.987 ± 0.051 | 0.98 ± 0.086 | 0.945 (active) |
| COC(CNS(=O)(=O)c1ccccc1Br)c1ccc(C)s1 (centres undefined) | 1.04 ± 0.1 | 1.05 ± 0.095 | 1.13 ± 0.086 | 0.86 ± 0.082 | 0.965 ± 0.058 | 0.854 ± 0.098 | 0.997 (active) |
| Clc1ccc(CN2CCN(CCn3ccnc3-c3ccccc3)CC2)cc1 | 0.584 ± 0.055 | 1.29 ± 0.12 | 1.37 ± 0.2 | 0.841 ± 0.042 | 1.27 ± 0.086 | 1.13 ± 0.22 | 0.993 (active) |
